KCNQ2 block – inhibitors of rat KCNQ2 potassium channel; O88943; CHO-K1 KCNQ2, FluxOR thallium flux, 20 min; hits give low values; B-score at 10 µM; actives 1.1% (n = 310,000); AID 2156;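 active means fluorescence ratio B-score at most minus 3 library SDs, with starting brightness B-score within 2 library SDs, cut at about -5.5 in these data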
Target sequence (O88943 whole entry, looked up): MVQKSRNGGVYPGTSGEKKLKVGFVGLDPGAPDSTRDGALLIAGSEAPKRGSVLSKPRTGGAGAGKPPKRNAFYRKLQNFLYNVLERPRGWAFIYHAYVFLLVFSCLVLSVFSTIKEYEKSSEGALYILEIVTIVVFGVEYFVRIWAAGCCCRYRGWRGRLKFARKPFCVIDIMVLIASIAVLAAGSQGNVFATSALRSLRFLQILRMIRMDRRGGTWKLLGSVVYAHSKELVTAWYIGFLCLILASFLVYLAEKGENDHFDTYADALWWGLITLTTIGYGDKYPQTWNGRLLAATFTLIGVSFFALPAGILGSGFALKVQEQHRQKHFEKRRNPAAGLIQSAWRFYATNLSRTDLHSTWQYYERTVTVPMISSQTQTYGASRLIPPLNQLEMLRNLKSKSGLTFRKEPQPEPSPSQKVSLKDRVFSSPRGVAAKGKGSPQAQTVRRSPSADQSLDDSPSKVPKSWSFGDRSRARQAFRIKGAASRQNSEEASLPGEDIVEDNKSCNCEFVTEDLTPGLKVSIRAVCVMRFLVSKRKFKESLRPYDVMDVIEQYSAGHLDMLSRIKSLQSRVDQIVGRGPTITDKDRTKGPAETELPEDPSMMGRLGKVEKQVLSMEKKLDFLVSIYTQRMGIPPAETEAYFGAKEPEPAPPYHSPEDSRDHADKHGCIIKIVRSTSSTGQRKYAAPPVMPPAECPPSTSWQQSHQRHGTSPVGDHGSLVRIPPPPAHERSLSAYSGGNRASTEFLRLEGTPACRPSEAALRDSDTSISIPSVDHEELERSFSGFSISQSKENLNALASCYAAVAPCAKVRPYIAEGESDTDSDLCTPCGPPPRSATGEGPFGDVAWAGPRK
KCNQ2 pot – KCNQ2 (rat) channel potentiation. O88943. CHO-K1 KCNQ2, FluxOR thallium flux fluorescence; hits give high values. B-score at 10 µM. actives 0.54% (n = 310,000). AID 2239;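 active means fluorescence ratio B-score at least 3 SD of library B-scores, with initial fluorescence B-score within 3 of them, cut at about 5.3 in these data; same plate scores as AID 2156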;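 further: B-score of peak minus minimum over baseline fluorescence ratio after K+ and Tl+ stimulus; positive B-score means potentiation of KCNQ2 with more thallium influx and brighter signal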
Kir21 conf inh – confirmation of mouse Kir2.1 potassium channel inhibitors | Tl flux remaining, % of negative control (hits give low values), % at 10 µM | actives 41% (n = 2,300) | Kir2.1-expressing cells, FluxOR thallium flux fluorescence; hits give low values | shares compounds with KCNQ2 pot | AID 2032;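 active means Primary-screen hit whose thallium flux fell at least 3 control SD below untreated wells in both duplicates, with normal baseline fluorescence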;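 further: 0% = blank wells without stimulus and 100% = stimulated no-compound controls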
HEK293 ctr – counter-screen for Kir2.1 inhibitors: effect in parental HEK293 cells; actives 19% (n = 2,300); FluxOR thallium flux fluorescence; 0% = unstimulated blank wells; shares compounds with KCNQ2 pot; FluxOR signal as % of negative control (100 = no effect), % at 10 µM;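 active means dye signal at least 3 control SD above or below untreated wells in both duplicates, raw fluorescence within 3, either direction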;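 further: percent is based on the flux ratio of peak minus minimum fluorescence over baseline F0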
CHO-K1 ctr – counter-screen for KCNQ2 potentiators: effect in parental CHO-K1 cells; activity increase over 3SD of controls, % at 10 µM; shares compounds with KCNQ2 pot; FluxOR thallium flux fluorescence; zero = vehicle mean+3SD, 100% = vehicle-minus-blank window; AID 2282; actives 43% (n = 1,200);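 active means signal rise of at least 3 SD above the untreated control mean, in both duplicate wells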;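 further: counter screen of KCNQ2 potentiator hits so any rise reflects channel-independent effects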
KCNQ1 sel pot – selectivity of KCNQ2 potentiators: effect on human KCNQ1. shares compounds with KCNQ2 pot. actives 28% (n = 1,200). CHO KCNQ1 stable, FluxOR thallium flux fluorescence; beyond 3SD, as % of vehicle-control signal. activation over 3SD threshold, % at 10 µM;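 active means fluorescence ratio rise of at least 3 SD of vehicle wells above their mean, in both replicate wells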;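 further: 0% = vehicle mean plus 3 SD and 100% = vehicle minus unstimulated blank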
KCNQ2 pot confirm – confirmation of rat KCNQ2 potassium channel potentiators; potentiation, less the hit threshold, % at 10 µM; CHO-KCNQ2 cells, FluxOR thallium flux fluorescence; shares compounds with KCNQ2 pot; actives 68% (n = 1,200);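 active means fluorescence ratio rising 3 SD or more over the vehicle control mean in both replicates, plus primary screen hit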;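 further: peak minus minimum thallium fluorescence divided by baseline after K/Tl stimulus; 0% = vehicle mean plus 3 SD and 100% = vehicle minus unstimulated blank difference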
Kir21 spec – selectivity of KCNQ2 potentiators: effect on mouse Kir2.1. shares compounds with KCNQ2 pot. HEK293 Kir2.1, FluxOR thallium flux fluorescence. activity over 3SD threshold, % at 10 µM. actives 2% (n = 1,200);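 active means fluorescence ratio rise of at least 3 SD above the vehicle-control mean, seen in both replicates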;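 further: 0% = vehicle mean plus 3 SD and 100% = vehicle minus no-stimulus blank window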
KCNQ2 W236L pot – potentiates the retigabine-insensitive rat KCNQ2 W236L mutant channel. shares compounds with KCNQ2 pot. CHO KCNQ2-W236L, automated patch clamp current. current increase over 3SD of negative controls (%), hits give high values, % at 25 µM. actives 10% (n = 940). AID 2558;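 active means current increase at least 3 SD of the untreated controls above them in both duplicate recordings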
Active calls of the source: *; i = inactive; · = no result given. Rows were chosen to be rich in hits. Some 1.6% of all compounds tested hit in one or more screens of this group.

SMILES	KCNQ2 block	KCNQ2 pot	Kir21 conf inh	HEK293 ctr	others
CC(C)C(C(=O)Nc1ccc2c(c1)OCCOCCOCCOCCO2)N1C(=O)c2ccccc2C1=O (stereo not given)	i	·	·	·
Cc1onc(-c2c(F)cccc2Cl)c1C(=O)OCC(=O)c1c[nH]c2ccccc12	i	6.42*	i	i	CHO-K1 ctr=-4.6;KCNQ1 sel pot=-9.6;KCNQ2 pot confirm=-1.3;Kir21 spec=-20.9
Cc1ccc(NC(=O)C(=O)NNC(=O)c2cccs2)cc1	i	10.2*	i	341.0%*	CHO-K1 ctr=-8.1;KCNQ1 sel pot=-13.5;KCNQ2 pot confirm=34.9*;Kir21 spec=-5.8;KCNQ2 W236L pot=i
O=C1NCCn2ccc(=O)cc21	i	·	·	·
O=C(/C=C/c1ccc(Cl)cc1)N1CCN(c2ccccn2)CC1	i	·	·	·
Cc1sc2nc(COC(=O)CNC(=O)c3ccc(C(C)(C)C)cc3)[nH]c(=O)c2c1C	i	·	·	·
COc1cccc(N=Nc2c(N)[nH]n3c(=O)cc(-c4ccccc4)nc23)c1	i	5.93*	i	i	CHO-K1 ctr=-7.4;KCNQ1 sel pot=-19.2;KCNQ2 pot confirm=-8.8;Kir21 spec=-24.4
Cc1ccccc1Cn1c(NC2CCCC2)nc2c1c(=O)[nH]c(=O)n2C	i	·	·	·
CCN(Cc1cnn(C)c1)Cc1nc(C(c2ccccc2)c2ccccc2)no1	i	·	·	·
CC(=O)c1ccc(-c2ccc(C(=O)NC3CC(C)(C)NC(C)(C)C3)o2)cc1	i	0.64	·	·
CC1=NN(c2cccc(C(=O)O)c2)C(=O)/C1=C\C=C/c1ccccc1	i	7.21*	i	i	CHO-K1 ctr=32.7*;KCNQ1 sel pot=-2.2;KCNQ2 pot confirm=35.8*;Kir21 spec=-61.5;KCNQ2 W236L pot=i
COc1ccc(/C=C2\C(=O)ON=C2c2ccccc2)cc1	i	·	·	·
COc1ccc2oc(C(=O)OCC(=O)N3CCC(C)CC3)c(C)c2c1	i	4.56	·	·
C=CCNCCOc1c(C)cc(C)cc1Cl	i	1.72	·	·
COc1ccc(C2NC(=O)NC(C)=C2C(=O)OC2CCC(C)CC2)cc1 (stereo not given)	i	·	·	·
CC1(C)C(=O)OC(c2c3ccccc3cc3ccccc23)C(C)(C)C1=O (stereo not given)	i	6.19*	i	i	CHO-K1 ctr=11.8*;KCNQ1 sel pot=90.5*;KCNQ2 pot confirm=-6.1;Kir21 spec=-30.8
O=C(Oc1ccc(C(=S)N2CCOCC2)cc1)c1ccccc1F	i	0.17	71.0%*	i
O=C(NC(=O)N1CCN(C(c2ccccc2)c2ccccc2)CC1)c1ccccc1	i	·	·	·
Cc1nn(Cc2cccc(F)c2)c(C)c1NC(=O)c1c(Cl)cnn1C	i	0.23	·	·
COc1ccc(C2CCCN2CC(O)COc2ccccc2C(C)C)cc1 (stereo not given)	-6.6*	-6.6	29.5%*	i
Cc1ccc(CN2CCC(c3nc4ccc(Cl)cc4[nH]3)CC2)cc1	i	·	26.0%*	i
C=CCn1c(SCC(=O)NCCOC)nc2scc(-c3ccco3)c2c1=O	i	·	·	·
CC(=O)Nc1ccc(NC(=O)c2ccnn2C)cc1	i	0.05	·	·
CCc1ccc(NC(=O)C(=O)NNC(=O)c2ccc(OC)cc2)cc1	i	24.5*	i	i	CHO-K1 ctr=-12.6;KCNQ1 sel pot=-45.3;KCNQ2 pot confirm=-3.3;Kir21 spec=-25.1;KCNQ2 W236L pot=i
CNC(=O)c1nnsc1S(=O)(=O)c1ccc(Cl)cc1	-7.12*	-7.12	i	i
SMILES	KCNQ2 block	KCNQ2 pot	Kir21 conf inh	HEK293 ctr	others
Cc1cc(C)c(OCCCCN(C)Cc2ccccc2)c(C)c1	i	·	21.5%*	i
O=c1c2ccc(Cl)cc2nc(-c2ccc([N+](=O)[O-])cc2)n1O	i	13.6*	i	303.5%*	CHO-K1 ctr=5.3*;KCNQ1 sel pot=-13.8;KCNQ2 pot confirm=41.6*;Kir21 spec=-13.2;KCNQ2 W236L pot=i
CCOc1ccccc1N1CC(C(=O)Nc2ccc(S(=O)(=O)N3CCCCC3)cc2)CC1=O (stereo not given)	i	0.19	·	·
Clc1cccc(CSc2nnc(-c3sccc3-n3cccc3)o2)c1	i	·	·	·
NC(=O)C1CCN(CC(=O)NC2CCCc3ccccc32)CC1 (stereo not given)	i	1.54	·	·
Cc1cc(C(F)(F)F)nn1CCCNC(=O)c1cnccn1	i	·	·	·
CCc1nnc(NC(=O)c2nc(S(=O)(=O)Cc3cccc(C)c3)ncc2Cl)s1	i	18*	·	·	CHO-K1 ctr=5.0*;KCNQ1 sel pot=-1.1;KCNQ2 pot confirm=64.5*;Kir21 spec=-56.9;KCNQ2 W236L pot=19.5%*
Cc1onc(-c2ccccc2)c1C(=O)Nc1ccc(S(=O)(=O)N2CCOCC2)cc1	i	0.06	·	·
O=S1(=O)N[C@H](c2ccccc2)C[C@H](c2ccc(C(F)(F)F)cc2)O1	i	·	·	·
COC(=O)CC1COc2ccccc2N1C(=O)c1ccc(Br)cc1 (stereo not given)	i	·	·	·
O=C(CSc1nnc(-c2c[nH]c3ccccc23)o1)N(Cc1ccccc1)c1ccc(F)cc1	i	·	·	·
CCNC(=S)Nc1nc2c(cc1C(=O)OCC)CCCC2	i	5.49*	i	147.5%*	CHO-K1 ctr=7.6*;KCNQ1 sel pot=-18.7;KCNQ2 pot confirm=-2.2;Kir21 spec=-29.5;KCNQ2 W236L pot=i
COC(=O)[C@H](C)NC(=O)COc1ccccc1	i	0.29	·	·
COc1ccc(NC(=O)C(=O)NNC(=O)c2cccs2)c(OC)c1	i	8.55*	i	240.0%*	CHO-K1 ctr=-4.3;KCNQ1 sel pot=19.1*;KCNQ2 pot confirm=6.9*;Kir21 spec=-46.2;KCNQ2 W236L pot=i
Cc1ccc(OCCOC(=O)Nc2ccccc2)cc1	i	1.07	·	·
C=CCN(c1ccc(C(=O)Nc2cccc([N+](=O)[O-])c2)cc1)S(C)(=O)=O	i	·	·	·
Cn1c(O)c(N=NC(=O)Cn2c(C(F)(F)F)nc3ccccc32)c2ccccc21	i	0.78	·	·
CCN=C(NCC)SC1CC(=O)N(c2ccccc2)C1=O (stereo not given)	i	·	·	·
CC1c2cc3c(cc2CCN1C(=O)c1cccc(F)c1)OCCCO3 (stereo not given)	i	·	·	·
O=c1c2cc(Cl)ccc2nc(-c2ccccc2)n1O	i	6.54*	i	325.5%*	CHO-K1 ctr=5.6*;KCNQ1 sel pot=9.7*;KCNQ2 pot confirm=37.5*;Kir21 spec=-20.1;KCNQ2 W236L pot=i
CCC(C(=O)OCC(=O)NC(=O)c1ccccc1OC)c1ccccc1 (stereo not given)	i	·	69.5%*	i
COC(=O)c1ccc(COc2c(F)c(F)cc(F)c2F)o1	i	·	·	·
Nc1ccccc1Nc1c(F)c(F)nc(F)c1Cl	i	0.01	·	·
COc1ccc(S(=O)(=O)N(CC(=O)NCc2ccncc2)Cc2ccccc2)cc1	i	·	·	·
Cc1ccc(NC(=O)C(c2ccccc2)C2CCCC2)cc1 (stereo not given)	i	·	·	·
COCCn1c(SCC(=O)Nc2ccccc2OC)nc2ccccc21	i	·	·	·
O=S(=O)(Nc1nc(-c2sccc2Cl)cs1)c1cc(Cl)ccc1Cl	i	18.8*	i	339.0%*	CHO-K1 ctr=17.3*;KCNQ1 sel pot=-20.6;KCNQ2 pot confirm=149.0*;Kir21 spec=-24.8;KCNQ2 W236L pot=i
CCC[C@@H](CN[C@@H](CNC)C(C)C)NCCCCc1ccccc1	i	·	·	·
